# Test results: PubChem BioAssay (NCATS)
# Values joined by “and” are separate entries in the source; they are usually repeats but may differ in a detail not shown here. Equal entries are not always repeated. Records with an inconclusive call do not appear. Entries that show only a call come without a potency. Active and inactive are the calls of the source. Unless noted, calls come from the whole dose curve; as a rule, active = well fitted curve in the direction sought with a large enough effect; inconclusive = small, poorly fitted or top-dose-only effect, or another doubt; inactive = no such curve, though single readings can be large; an effect the other way counts as inactive or inconclusive.
# Columns and labels:
# [1] = qHTS for differential inhibitors of proliferation of Plasmodium falciparum line HB3 (AID 1886); conditions: Potency: Plasmodium falciparum HB3 proliferation inhibition;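 note: parasites grown with compound for 72 h before SYBR Green readout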; note: potency is the fitted concentration of half-maximal effect
# [2] = target: Ferritin light chain (Equus caballus) (UniProt P02791); test: qHTS Validation Assay for Identification of Novel General Anesthetics (AID 2323); note: series mostly up to about 77 µM
# Sequence of Ferritin light chain (Equus caballus) (P02791 2-175 limits assumed): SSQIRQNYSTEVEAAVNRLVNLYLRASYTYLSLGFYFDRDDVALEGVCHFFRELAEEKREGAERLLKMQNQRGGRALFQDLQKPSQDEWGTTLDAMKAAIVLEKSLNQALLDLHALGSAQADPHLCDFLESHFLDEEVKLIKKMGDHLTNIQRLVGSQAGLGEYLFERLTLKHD
# Summary of the method: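 10 uM horse-spleen apoferritin + 1-AMA (50% saturated, PBS); cpd pin-transferred, 10 min RT. Ex 380/Em 535 nm endpoint. Activity normalized between free 1-AMA and 1-AMA/apoferritin; 4-parameter Hill fit of concentration-response.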
# [3] = target: ATP-dependent DNA helicase Q1 (Homo sapiens) (UniProt P46063); test: qHTS Validation Assay for Inhibitors of RecQ-Like Dna Helicase 1 (RECQ1) (AID 2353); note: potency is the fitted concentration of half-maximal effect
# Sequence of ATP-dependent DNA helicase Q1 (Homo sapiens) (P46063 whole entry, looked up): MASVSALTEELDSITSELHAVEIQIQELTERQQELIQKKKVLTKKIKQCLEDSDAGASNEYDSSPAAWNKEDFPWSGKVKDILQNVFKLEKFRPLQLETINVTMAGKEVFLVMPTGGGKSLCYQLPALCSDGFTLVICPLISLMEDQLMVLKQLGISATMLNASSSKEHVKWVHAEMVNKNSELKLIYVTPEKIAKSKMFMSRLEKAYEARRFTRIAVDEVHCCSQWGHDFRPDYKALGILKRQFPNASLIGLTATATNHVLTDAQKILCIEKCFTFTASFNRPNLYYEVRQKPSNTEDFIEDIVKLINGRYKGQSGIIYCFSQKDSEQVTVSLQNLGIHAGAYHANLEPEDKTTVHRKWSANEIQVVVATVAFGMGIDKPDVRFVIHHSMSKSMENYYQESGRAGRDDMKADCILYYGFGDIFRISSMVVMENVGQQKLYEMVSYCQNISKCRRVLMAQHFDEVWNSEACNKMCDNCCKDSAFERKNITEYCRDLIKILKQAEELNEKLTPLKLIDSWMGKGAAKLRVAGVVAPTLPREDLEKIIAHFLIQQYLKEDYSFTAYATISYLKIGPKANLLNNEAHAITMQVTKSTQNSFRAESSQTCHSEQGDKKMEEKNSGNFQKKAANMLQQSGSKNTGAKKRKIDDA
# Summary of the method: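 RECQ1T1 50 nM; forked duplex (20 bp + 30-nt ss tails) 200 nM, ATP 2 mM final; pH 8.0, 2 mM MgCl2, 2.5 ug/ml poly(dI-dC); 15 min compound preincubation; discontinuous kinetic read over 2 h at RT.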
# [4] = target: RecQ-like DNA helicase BLM (Homo sapiens) (UniProt P54132); test: qHTS Validation Assay for Inhibitors of Bloom's syndrome helicase (BLM) (AID 2364)
# Sequence of RecQ-like DNA helicase BLM (Homo sapiens) (P54132 whole entry, looked up): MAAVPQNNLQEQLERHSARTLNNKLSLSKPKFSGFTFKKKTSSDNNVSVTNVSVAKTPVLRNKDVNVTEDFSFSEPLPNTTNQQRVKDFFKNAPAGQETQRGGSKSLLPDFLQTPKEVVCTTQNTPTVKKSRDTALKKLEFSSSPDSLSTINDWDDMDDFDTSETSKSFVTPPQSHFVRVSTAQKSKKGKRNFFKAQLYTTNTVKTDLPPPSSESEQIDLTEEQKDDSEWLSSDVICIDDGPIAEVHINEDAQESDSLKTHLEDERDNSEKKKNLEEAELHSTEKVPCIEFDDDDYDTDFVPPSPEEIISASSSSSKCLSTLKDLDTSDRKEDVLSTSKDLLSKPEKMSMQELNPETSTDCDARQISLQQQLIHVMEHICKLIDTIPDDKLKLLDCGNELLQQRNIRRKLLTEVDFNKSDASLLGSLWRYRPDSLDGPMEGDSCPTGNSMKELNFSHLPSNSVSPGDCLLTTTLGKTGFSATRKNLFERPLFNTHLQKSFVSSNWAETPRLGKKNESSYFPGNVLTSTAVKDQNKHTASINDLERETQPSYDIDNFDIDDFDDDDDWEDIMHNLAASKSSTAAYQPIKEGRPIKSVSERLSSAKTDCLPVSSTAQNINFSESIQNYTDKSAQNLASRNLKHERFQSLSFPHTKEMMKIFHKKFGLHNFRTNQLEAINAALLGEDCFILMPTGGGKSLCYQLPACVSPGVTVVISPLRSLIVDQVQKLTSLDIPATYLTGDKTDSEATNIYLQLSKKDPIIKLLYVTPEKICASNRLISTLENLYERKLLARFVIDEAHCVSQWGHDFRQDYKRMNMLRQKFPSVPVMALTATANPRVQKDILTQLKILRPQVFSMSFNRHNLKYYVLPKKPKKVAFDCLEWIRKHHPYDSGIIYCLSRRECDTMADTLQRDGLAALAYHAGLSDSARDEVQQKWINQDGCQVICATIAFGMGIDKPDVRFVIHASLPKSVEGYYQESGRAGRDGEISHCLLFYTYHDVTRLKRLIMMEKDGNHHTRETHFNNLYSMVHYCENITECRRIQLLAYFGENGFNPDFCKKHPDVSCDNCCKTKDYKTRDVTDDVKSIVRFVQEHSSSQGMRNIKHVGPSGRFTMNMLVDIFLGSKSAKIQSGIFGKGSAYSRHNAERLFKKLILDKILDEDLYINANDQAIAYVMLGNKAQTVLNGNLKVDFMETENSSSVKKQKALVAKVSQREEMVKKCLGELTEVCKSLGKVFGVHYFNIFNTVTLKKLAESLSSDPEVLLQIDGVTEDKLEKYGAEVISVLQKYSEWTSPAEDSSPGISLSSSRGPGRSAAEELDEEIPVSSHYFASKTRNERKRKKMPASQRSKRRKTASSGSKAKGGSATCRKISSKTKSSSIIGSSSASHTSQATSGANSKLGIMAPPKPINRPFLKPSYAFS
# Summary of the method: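 50 nM BLM preincubated 15 min at room temperature with compound in pH 8.0 Tris buffer containing 2.5 ug/ml poly(dI-dC); started with 200 nM TAMRA/BHQ-2 forked duplex and 2 mM ATP (final). Unwinding read as TAMRA fluorescence increase, two reads 2 h apart.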
# [5] = Cytometric Cell-Based qHTS for Inhibitors of the mTORC1 Signaling Pathway in MEF (Tsc2-/-, p53-/-) Cells (AID 2660);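 note: Tsc2 and p53 null MEFs carrying empty vector with compound for 24 h; percent of cells above a phospho-rpS6 to PI ratio cutoff in each well; series mostly up to about 38 µM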
# Summary of the method: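 Immunofluorescence qHTS of rpS6 Ser235/236 phosphorylation: MEFs (Tsc2-/-, p53-/-) treated 24 h, 37 C, in DMEM + 10% FBS. Alexa-488 signal normalized to PI count, referenced to rapamycin (7.5 nM) and DMSO; PI cell number recorded for viability.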
# [6] = High Content Imaging Cell-Based qHTS for Inhibitors of the mTORC1 Signaling Pathway in MEF (Tsc2-/-, p53-/-) Cells (AID 2666);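 note: percent of cells scored positive for phospho-rpS6 Ser235/236 immunostaining by imaging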
# Summary of the method: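 MEF Tsc2-/- p53-/- (empty vector), DMEM/10% FBS; cpd 24 h 37 °C; PFA fix, Alexa-488 p-rpS6 S235/236 Ab, Hoechst; imaged; rapamycin-defined inhibition; % positive cells/well.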
# [7] = High Content Imaging Cell-Based qHTS for Inhibitors of the mTORC1 Signaling Pathway in MEF Cells (AID 2667);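 note: Tsc2-/- p53-/- MEFs stably re-expressing wild-type Tsc2 exposed 24 h; series mostly up to about 38 µM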
# Summary of the method: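 Read-out is the share of phospho-rpS6-positive cells per well, from Hoechst-normalized Alexa-488 Ser235/236 staining imaged on IN Cell. Cells: WT Tsc2-expressing Tsc2-/-, p53-/- MEFs exposed to compound for 24 hrs.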
# [8] = Cytometry Cell-Based qHTS for Inhibitors of the mTORC1 Signaling Pathway in MEF cells (AID 2668);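 note: Tsc2-/- p53-/- mouse embryonic fibroblasts stably re-expressing wild-type Tsc2; percent cells positive for phospho-rpS6 Ser235/236 relative to propidium iodide stain; series mostly up to about 38 µM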
# Summary of the method: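 Read-out: phospho-rpS6 Ser235/236 immunofluorescence normalized to propidium iodide intensity, scored as % active cells against a rapamycin (7.5 nM) threshold. Cells: Tsc2-/-, p53-/- MEFs stably expressing WT Tsc2, compound-treated 24 hrs at 37 degree Celsius.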
# [9] = Validation screen for small molecules that induce DNA re-replication in MCF 10A normal breast cells (AID 463097); note: nearly all actives have a fitted effect of over 60% in size
# Summary of the method: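 250 MCF 10A cells/well; compound pin-transferred; 48 hr, 37 C, 5% CO2; Hoechst 40 min; imaged 405/500-530 nm. Hits = more high-intensity nuclei.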
# [10] = target: Ubiquitin carboxyl-terminal hydrolase 2 (Homo sapiens) (UniProt O75604); test: qHTS Validation Assay for Inhibitors of Ubiquitin-specific Protease USP2a Using CHOP2 as the Reporter (AID 463106)
# Summary of the method: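 Fluorescence read-out at Ex 485nm/Em 531nm after 60min RT, following addition of 25nM Ub-CHOP2 plus 25nM reporter substrate to USP2 core (10nM) pretreated 30min with compound. Data normalized to NEM full inhibition; concentration-response curves fitted.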
# [11] = target: DNA polymerase III PolC-type (Bacillus subtilis (strain 168)) (UniProt P13267); test: qHTS Validation Assay for the Inhibitors of DNA Replication in Gram-Positive Bacteria (AID 485295);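 note: reconstituted holoenzyme with PolC plus beta clamp SSB and primase; PicoGreen fluorescence of double-stranded DNA made on primed circular M13 template; series mostly up to about 57 µM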
# Sequence of DNA polymerase III PolC-type (Bacillus subtilis (strain 168)) (P13267 whole entry, looked up): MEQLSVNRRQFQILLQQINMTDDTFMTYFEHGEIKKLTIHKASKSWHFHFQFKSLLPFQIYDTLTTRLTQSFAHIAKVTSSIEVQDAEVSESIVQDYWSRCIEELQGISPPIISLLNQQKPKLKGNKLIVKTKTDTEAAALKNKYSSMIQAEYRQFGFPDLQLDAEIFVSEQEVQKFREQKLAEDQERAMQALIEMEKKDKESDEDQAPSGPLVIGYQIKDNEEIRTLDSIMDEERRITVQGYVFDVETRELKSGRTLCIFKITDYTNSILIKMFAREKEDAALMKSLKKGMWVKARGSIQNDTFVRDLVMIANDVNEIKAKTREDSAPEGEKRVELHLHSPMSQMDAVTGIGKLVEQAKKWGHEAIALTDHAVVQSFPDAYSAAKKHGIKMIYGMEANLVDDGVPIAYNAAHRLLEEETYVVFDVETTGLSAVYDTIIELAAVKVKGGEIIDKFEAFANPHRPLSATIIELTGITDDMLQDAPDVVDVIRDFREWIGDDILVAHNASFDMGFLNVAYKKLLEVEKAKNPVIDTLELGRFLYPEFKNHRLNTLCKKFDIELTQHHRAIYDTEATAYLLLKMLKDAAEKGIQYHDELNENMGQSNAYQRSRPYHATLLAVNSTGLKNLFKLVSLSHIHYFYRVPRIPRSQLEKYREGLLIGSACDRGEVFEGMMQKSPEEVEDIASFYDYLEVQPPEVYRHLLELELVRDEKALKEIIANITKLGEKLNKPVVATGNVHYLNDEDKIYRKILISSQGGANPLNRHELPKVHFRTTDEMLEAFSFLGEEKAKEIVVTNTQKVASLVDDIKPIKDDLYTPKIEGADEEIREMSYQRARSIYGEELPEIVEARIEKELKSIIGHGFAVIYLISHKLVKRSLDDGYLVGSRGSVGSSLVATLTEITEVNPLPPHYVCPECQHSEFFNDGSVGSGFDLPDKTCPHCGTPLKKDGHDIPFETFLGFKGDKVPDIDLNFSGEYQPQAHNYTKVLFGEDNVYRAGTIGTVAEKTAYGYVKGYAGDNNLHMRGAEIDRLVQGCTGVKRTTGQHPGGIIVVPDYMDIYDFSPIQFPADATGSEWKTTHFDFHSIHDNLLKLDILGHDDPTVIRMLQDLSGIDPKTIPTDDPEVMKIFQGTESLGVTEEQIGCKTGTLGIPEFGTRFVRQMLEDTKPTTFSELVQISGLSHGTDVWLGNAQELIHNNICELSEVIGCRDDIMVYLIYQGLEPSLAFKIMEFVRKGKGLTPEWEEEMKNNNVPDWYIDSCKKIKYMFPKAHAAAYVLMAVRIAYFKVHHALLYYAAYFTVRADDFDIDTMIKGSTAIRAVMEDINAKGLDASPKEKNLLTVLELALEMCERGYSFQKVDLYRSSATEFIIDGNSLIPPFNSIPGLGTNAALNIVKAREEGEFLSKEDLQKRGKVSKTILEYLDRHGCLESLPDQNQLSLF
# Summary of the method: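 PicoGreen fluorescence (ex 480–485/em 535–540 nm) reports dsDNA synthesized on ssM13Gori template with dNTPs/NTPs. Enzyme: holoenzyme rebuilt from purified PolC, beta subunit, SSB and primase. Compound preincubated before substrate addition; RT throughout.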
# [12] = qHTS Validation Assay to Find Inhibitors of Chronic Active B-Cell Receptor Signaling (AID 485345; active = well fitted curve in the direction sought with a large enough effect in the main read-out, with a control signal flat, not every such curve was filed as active)
# Summary of the method: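 TMD8 ABC-DLBCL cells stably carrying doxycycline-inducible IkappaBalpha–green luciferase fusion plus unfused red luciferase; compounds 46 uM to 3 nM, 4 h at 37C with doxycycline. Corrected green/red luminescence ratio normalized to 10 uM MG-132 and basal cell wells; curves fitted.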
# [13] = target: Beta-2 adrenergic receptor (Homo sapiens) (UniProt P07550); test: qHTS validation assay of beta-arrestin-biased ligands of beta2-adrenergic receptor (AID 485366)
# Sequence of Beta-2 adrenergic receptor (Homo sapiens) (P07550 whole entry, looked up): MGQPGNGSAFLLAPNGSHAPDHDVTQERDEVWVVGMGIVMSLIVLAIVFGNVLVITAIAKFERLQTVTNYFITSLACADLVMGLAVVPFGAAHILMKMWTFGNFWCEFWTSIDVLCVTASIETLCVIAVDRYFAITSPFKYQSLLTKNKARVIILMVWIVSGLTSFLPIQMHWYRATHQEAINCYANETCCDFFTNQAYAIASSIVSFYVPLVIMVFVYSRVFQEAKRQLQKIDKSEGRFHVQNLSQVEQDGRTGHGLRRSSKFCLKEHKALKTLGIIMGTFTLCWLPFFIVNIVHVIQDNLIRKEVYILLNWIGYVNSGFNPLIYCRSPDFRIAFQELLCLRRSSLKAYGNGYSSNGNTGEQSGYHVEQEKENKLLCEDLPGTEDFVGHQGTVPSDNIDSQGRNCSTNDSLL
# Summary of the method: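 Agonism was measured as beta-arrestin recruitment to recombinant beta2-AR, releasing tTA to drive luciferase. Cells were exposed for 18 hr at 37 degrees C to a series up to 46 microM. %Activity from corrected luminescence gave concentration-response curves.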
# [14] = Quantitative high throughput screen for delayed death inhibitors of the malarial parasite plastid, 96 hour incubation (AID 488745); note: nearly all actives have a fitted effect of over 70% in size; note: potency is the fitted concentration of half-maximal effect
# Summary of the method: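 Readout is firefly luciferase luminescence from an integrated reporter in P. falciparum; lower signal marks inhibited growth. Cultures at 2% hematocrit and 0.1% parasitemia were treated with compound across two generations (96 h, 37 C, 5% CO2).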
# [15] = qHTS Assay for Modulators of Human Peripheral Myelin Protein 22 (PMP22) Expression/Activity (AID 1967; active = well fitted curve in the direction sought with a large enough effect in the signal ratio; the % refers to the signal ratio)
# Summary of the method: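 Mouse MSC80 Schwann line, Pmp22 promoter–CBG68 reporter, EF-alpha–CBR internal control. 24h compound exposure, 37 °C/5% CO2, DMEM + 10% FBS. Readout: corrected green/red luminescence ratio, normalized to untreated cells; concentration-response curves fitted and classified.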
# [16] = target: Tumor susceptibility gene 101 protein (Homo sapiens) (UniProt Q99816); test: qHTS Validation Assay for Iinhibitors of HIV-1 Budding by Blocking the Interaction of PTAP/TSG101 (AID 485342; calls by dose curve)
# Sequence of Tumor susceptibility gene 101 protein (Homo sapiens) (Q99816 whole entry, looked up, the tested form may be a part): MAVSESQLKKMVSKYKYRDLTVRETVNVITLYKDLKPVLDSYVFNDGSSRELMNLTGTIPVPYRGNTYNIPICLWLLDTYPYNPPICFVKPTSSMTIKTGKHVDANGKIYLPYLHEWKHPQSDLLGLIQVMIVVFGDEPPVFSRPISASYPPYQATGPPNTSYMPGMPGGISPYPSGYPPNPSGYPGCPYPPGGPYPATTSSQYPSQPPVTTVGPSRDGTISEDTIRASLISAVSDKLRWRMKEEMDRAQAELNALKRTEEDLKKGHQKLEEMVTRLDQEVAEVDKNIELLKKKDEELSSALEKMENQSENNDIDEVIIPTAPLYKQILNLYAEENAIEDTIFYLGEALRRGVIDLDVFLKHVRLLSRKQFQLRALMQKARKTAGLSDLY
# Summary of the method: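 FP read-out: FITC-PTAP peptide, 50 nM final, binding Tsg101 binding domain, 10 uM final; 20 min r.t.; 10 mM HEPES pH 7.5, 0.15 M NaCl, 0.01% Tween 20, 3 mM EDTA, 0.1 mM TCEP.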
# [17] = Quantitative high throughput screen for delayed death inhibitors of the malarial parasite plastid, 48 hour incubation (AID 488752); note: nearly all actives have a fitted effect of over 65% in size; note: potency is the fitted concentration of half-maximal effect
# Summary of the method: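 First, compound was pinned into RPMI 1640 medium containing 0.5% Albumax. Next, reporter-parasite-infected erythrocytes were added to 2% hematocrit and 0.1% parasitemia. After 48 h at 37 C under 5% CO2, luciferase detection reagent was added and luminescence read.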
# [18] = target: Thioredoxin reductase 1, cytoplasmic (Rattus norvegicus) (UniProt O89049); test: qHTS Assay for Substrates of Mammalian Selenoprotein Thioredoxin Reductase 1 (TrxR1) (AID 488772);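 note: series mostly up to about 57 µM; a drop in NADPH fluorescence below the no-compound background marks a TrxR1 substrate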
# Sequence of Thioredoxin reductase 1, cytoplasmic (Rattus norvegicus) (O89049 whole entry, looked up): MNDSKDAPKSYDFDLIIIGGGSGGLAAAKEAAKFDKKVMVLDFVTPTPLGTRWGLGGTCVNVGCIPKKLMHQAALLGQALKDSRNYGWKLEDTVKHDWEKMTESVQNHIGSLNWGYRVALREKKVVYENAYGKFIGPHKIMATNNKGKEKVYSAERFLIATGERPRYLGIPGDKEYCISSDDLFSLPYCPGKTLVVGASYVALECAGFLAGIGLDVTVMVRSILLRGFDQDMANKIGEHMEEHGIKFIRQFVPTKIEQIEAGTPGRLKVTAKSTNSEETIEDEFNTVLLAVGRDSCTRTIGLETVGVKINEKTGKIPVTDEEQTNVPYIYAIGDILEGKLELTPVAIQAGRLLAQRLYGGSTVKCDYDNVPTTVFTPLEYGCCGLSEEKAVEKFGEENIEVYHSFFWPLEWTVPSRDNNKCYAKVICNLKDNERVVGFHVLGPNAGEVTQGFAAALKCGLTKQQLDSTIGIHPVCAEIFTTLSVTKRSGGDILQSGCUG
# Summary of the method: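 In this dual-purpose format, potential substrates are identified from the first fluorescence read after selenite addition, not from the 8-minute delta. Rat enzyme is preincubated with NADPH and then with compound at ~22 deg C.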
# [19] = qHTS Assay for Identification of Small Molecule Inducers of Hypoxia Response (AID 2120; active = well fitted curve in the direction sought with a large enough effect in the signal ratio, with a control signal flat, not every such curve was filed as active; the % refers to the signal ratio)
# Summary of the method: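 Cell-based qHTS for reporter induction: hypoxia response element controlled beta-lactamase in ME-180 cells. Compounds incubated 17 h at 37 degrees C; activity from blue/green (460/530 nm) ratio, inducers ranked by AC50.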
# [20] = target: ATP-dependent 6-phosphofructokinase (Trypanosoma brucei brucei) (UniProt O15648); test: qHTS Validation Assay to Find Inhibitors of T. brucei phosphofructokinase (AID 485368); conditions: outcome: dose series up to 57.5 µM
# Summary of the method: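 ADP-Glo luminescence, two-step: residual ATP depleted, then ADP converted to ATP for luciferase. Enzyme 1.25 nM, F6P 0.5 mM, ATP 0.1 mM, pH 8.0 TEA buffer, 45 min RT. Curves fitted and classed by quality and efficacy.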
Compound,Potency [1],outcome [2],Potency [3],Potency [4],outcome [5],Potency [6],Potency [7],Potency [8],Potency [9],outcome [10],Potency [11],Potency [12],outcome [13],Potency [14],outcome [15],outcome [16],Potency [17],outcome [18],outcome [19],outcome [20]
OCCN1CCN(CCCN2c3ccccc3C=Cc3ccccc32)CC1,8.91 µM (active) and 12.6 µM (active),inactive,inactive,inactive,inactive,inactive,inactive,inactive,inactive,inactive,inactive,inactive,inactive,13.1 µM (active),,,,,,
CCCCCN(CCCCC)C(=O)C(CCC(=O)O)NC(=O)c1ccc(Cl)c(Cl)c1 (centres undefined),inactive,inactive,inactive,,inactive,inactive,inactive,inactive,inactive,inactive,inactive,inactive,inactive,inactive,inactive,inactive,inactive,inactive,,
CN=C(NC#N)NCCSCc1nc[nH]c1C,inactive,inactive,inactive,inactive,inactive,,inactive,inactive,inactive,inactive,inactive,inactive,inactive,inactive,,inactive,inactive,inactive,inactive,
CC(C)[N+](C)(CCOC(=O)C1c2ccccc2Oc2ccccc21)C(C)C,7.08 µM (active),inactive,inactive,inactive,inactive,inactive,inactive,inactive,,inactive,inactive,inactive,inactive,3.29 µM (active),,,4.65 µM (active),inactive,,inactive
C[C@H](CS)C(=O)N1CCC[C@H]1C(=O)O,inactive,inactive,inactive,inactive,inactive,,inactive,inactive,inactive,,inactive,inactive,inactive,inactive,,,inactive,,,
CCN(Cc1ccncc1)C(=O)C(CO)c1ccccc1 (centres undefined),inactive,inactive,inactive,,,,inactive,inactive,,inactive,inactive,inactive,inactive,inactive,inactive,inactive,inactive,inactive,,
NC(=O)N1c2ccccc2C=Cc2ccccc21,inactive,inactive,inactive,inactive,inactive,inactive,inactive,inactive,inactive,inactive,inactive,inactive,inactive,inactive,,inactive,inactive,inactive,inactive,
NS(=O)(=O)c1cc2c(cc1Cl)NC(C1CC3C=CC1C3)NS2(=O)=O (centres undefined),inactive,,11.2 µM (active),,inactive,inactive,inactive,inactive,inactive,inactive,inactive,inactive,inactive,,inactive,inactive,inactive,inactive,,
CCCNC(C)C(=O)Nc1ccccc1C (centres undefined),inactive,inactive,inactive,inactive,inactive,inactive,inactive,inactive,,inactive,inactive,inactive,inactive,inactive,,inactive,,inactive,,inactive
O=c1[nH]c(=O)n([C@H]2C[C@H](O)[C@@H](CO)O2)cc1Br,inactive,inactive,inactive,inactive,inactive,,inactive,,inactive,inactive,inactive,inactive,inactive,inactive,,,inactive,inactive,,
CN1CCN(CC(=O)N2c3ccccc3C(=O)Nc3cccnc32)CC1,inactive,inactive,inactive,inactive,inactive,,inactive,inactive,,inactive,inactive,inactive,inactive,inactive,,inactive,inactive,inactive,,
Cc1ccc(S(=O)(=O)NC(=O)NN2CCCCCC2)cc1,inactive,inactive,inactive,inactive,inactive,,inactive,inactive,inactive,inactive,inactive,inactive,inactive,inactive,inactive,inactive,inactive,inactive,,
CC(C)COCC(CN(Cc1ccccc1)c1ccccc1)N1CCCC1 (centres undefined),inactive,inactive,inactive,inactive,inactive,inactive,inactive,inactive,,inactive,inactive,inactive,inactive,inactive,,inactive,inactive,inactive,,
c1ccc2c(c1)CCCC2C1=NCCN1 (centres undefined),inactive,inactive,inactive,,,,inactive,inactive,inactive,inactive,inactive,inactive,inactive,inactive,inactive,,inactive,inactive,,
FC(F)(F)c1ccccc1-n1ccnc1,inactive,inactive,inactive,inactive,inactive,inactive,inactive,inactive,inactive,inactive,inactive,inactive,inactive,,,inactive,inactive,inactive,,
C=CCc1ccccc1OCC(O)CNC(C)C (centres undefined),11.2 µM (active),inactive,inactive,inactive,inactive,inactive,inactive,inactive,,inactive,inactive,inactive,,,,,inactive,inactive,,
CN(C)CCCN1c2ccccc2Sc2ccccc21,10 µM (active),inactive,inactive,inactive,inactive,inactive,,,inactive,inactive,inactive,,inactive,inactive,,inactive,inactive,inactive,,
